The values that follow come from the antibiotic and cytotoxicity screens of Wong et al. (2023).

The campaign covered roughly 39,000 compounds. About 3,300 (8.5%) were called active. This is one part of a sample in which actives are shown more often than they occur.

The subject of the experiment is HepG2. The experiment can be described thus: cytotoxicity call (relative viability < 0.9). As to conditions: 10 µM.
Take `C[C@H]1CN([C@@H](C)CO)C(=O)c2cccc(NC(=O)Nc3ccccc3)c2O[C@@H]1CN(C)Cc1ccc(C(F)(F)F)cc1`: the cytotoxicity call is “inactive”.
Under `O=C(CCNCCO)c1ccccc1` stands “inactive”.
To `CC(C)CC#Cc1ccc2c(c1)O[C@H](CN(C)C(=O)c1ccccn1)[C@@H](C)CN([C@@H](C)CO)S2(=O)=O` belongs “inactive”; to `CC(C)NC(=O)NCC[C@H]1CC[C@H](NC(=O)CN(C)C)[C@H](CO)O1`, “inactive”; to `C[C@H](CO)N1C[C@H](C)[C@H](CN(C)Cc2cccc(C(F)(F)F)c2)Oc2ncc(-c3ccc(F)cc3)cc2C1=O`, “inactive”.
For the molecule `C[C@H](CO)N1C[C@H](C)[C@@H](CN(C)C(=O)Nc2ccc(F)cc2)OCCCC[C@H](C)Oc2ccc(NC(=O)C3CCCCC3)cc2C1=O`, the cytotoxicity call was “inactive”.
Under `Cc1ccc(S(=O)(=O)Nc2ccc3c(c2)CC(=O)N([C@@H](C)CO)C[C@H](C)[C@@H](CN(C)Cc2ccc(-c4ccccc4)cc2)O3)cc1` stands “inactive”; under `COc1ccc(OCCN2CCC(C(=O)N[C@@H](c3ccc(F)cc3)c3ccc4ccccc4n3)CC2)cc1`, “active”.
To `CO[C@H]1CN(C)C(=O)c2ccc(NC(=O)Nc3ccc(Cl)cc3)cc2OC[C@@H](C)N(C(=O)Nc2c(C)noc2C)C[C@@H]1C` belongs “inactive”; to `COc1ccc(S(=O)(=O)N(C)C[C@@H]2OCCCC[C@@H](C)Oc3ccc(NS(C)(=O)=O)cc3C(=O)N([C@H](C)CO)C[C@H]2C)cc1`, “inactive”; to `COc1ccc(S(=O)(=O)Nc2ccc3c(c2)CC(=O)N([C@@H](C)CO)C[C@H](C)[C@H](CN(C)C)O3)cc1`, “inactive”.
In the case of `C[C@H]1CN([C@@H](C)CO)S(=O)(=O)c2ccc(C3=CCCC3)cc2O[C@@H]1CN(C)C(=O)Cc1ccncc1`, the cytotoxicity call is “inactive”.
In the case of `CCOc1ccc(NC(=O)CC(C)O)cc1` (stereo not given), the cytotoxicity call is “inactive”.
To `C[C@H]1CN([C@@H](C)CO)C(=O)Cc2cc(NC(=O)Nc3ccc(F)cc3)ccc2O[C@@H]1CN(C)Cc1ccc(-c2ccccc2)cc1` belongs “active”.
Under `CCS(=O)(=O)Nc1ccc2c(c1)/C(=C(/Nc1ccc(CN3CCCCC3)cc1)c1ccccc1)C(=O)N2` stands “active”.
To `COc1ccccc1CNC(=O)C[C@H]1C[C@@H]2c3cc(NS(=O)(=O)c4ccc(F)cc4)ccc3O[C@@H]2[C@H](CO)O1` belongs “inactive”; to `C/C(=N\N)c1c(C)cc(C)[nH]c1=O`, “inactive”; to `C[C@@H]1CCCCO[C@H](CN(C)S(=O)(=O)c2ccc(F)cc2)[C@@H](C)CN([C@@H](C)CO)C(=O)c2cc(NS(=O)(=O)c3ccc(Cl)cc3)ccc2O1`, “inactive”.
Regarding `Cc1noc(C)c1NC(=O)N(C)C[C@@H]1Oc2ccc(NC(=O)Nc3cccc4ccccc34)cc2C(=O)N([C@H](C)CO)C[C@@H]1C`, the cytotoxicity call is “inactive”.
Turning to `C[C@@H]1CN([C@@H](C)CO)C(=O)c2cc(NC(=O)C3CCCCC3)ccc2O[C@H]1CN(C)C(=O)Nc1cccc2ccccc12`, the cytotoxicity call was “inactive”.
Under `CCc1nc2ccc(C(=O)N3CCN(C(=O)c4ccco4)CC3)cn2c1N(C)C(=O)COc1ccccc1` stands “inactive”.
On to `C[C@@H]1CCCCO[C@@H](CN(C)C(=O)Nc2cccc3ccccc23)[C@@H](C)CN([C@H](C)CO)C(=O)c2cc(NS(=O)(=O)c3cn(C)cn3)ccc2O1`, for which the cytotoxicity call is “inactive”.
Under `Cn1cnc(S(=O)(=O)N2CC[C@H](O)[C@@H]2Cc2cnn(C)c2)c1` stands “inactive”; under `Cc1noc(C)c1S(=O)(=O)Nc1ccc2c(c1)CC(=O)N([C@@H](C)CO)C[C@@H](C)[C@H](CN(C)S(=O)(=O)c1ccc(Cl)cc1)O2`, “active”; under `C[C@@H]1CN([C@@H](C)CO)C(=O)c2cccc(NC(=O)CCCCCC(=O)Nc3ccccc3N)c2O[C@@H]1CN(C)Cc1ccccc1`, “inactive”.
Under `O=C(CCCCCNC(=O)OCc1ccc(CO[C@@H]2C[C@H](c3csc4ccccc34)C=C(C(=O)N3CCN(Cc4ccccc4)CC3)O2)cc1)NO` stands “inactive”; under `C[C@@H]1CN([C@@H](C)CO)C(=O)c2cc(NC(=O)Nc3ccc(F)cc3)ccc2O[C@@H]1CN(C)S(C)(=O)=O`, “inactive”; under `COc1ccc(S(=O)(=O)Nc2cccc3c2O[C@H](CN(C)Cc2ccc(Cl)c(Cl)c2)[C@@H](C)CN([C@@H](C)CO)C3=O)cc1`, “inactive”.
Under `C[C@@H]1CCCCO[C@H](CN(C)C(=O)c2ccccc2)[C@@H](C)CN([C@H](C)CO)C(=O)c2cc(NC(=O)Cc3ccccc3)ccc2O1` stands “inactive”; under `Cc1noc(C)c1NC(=O)Nc1ccc2c(c1)CC(=O)N([C@H](C)CO)C[C@@H](C)[C@@H](CN(C)Cc1ccc(Cl)c(Cl)c1)O2`, “inactive”.
With `COC(=O)[C@@H](Cc1ccc(-n2cc(COc3ccccc3/C=C(C)/C=C/C(=O)NO)nn2)cc1)N1CC(/C=C/C2CC2)=C[C@H]1[C@H](O)Cc1ccccc1`, the cytotoxicity call is “inactive”.
To `OCc1ccc(O[C@@H]2O[C@H](CO)[C@@H](O)[C@H](O)[C@H]2O)cc1` belongs “inactive”; to `COc1ccc(C(C)(C)N)cc1OC`, “inactive”; to `C[C@H]1CN([C@@H](C)CO)C(=O)c2cccc(NC(=O)c3ccc(-c4nccs4)cc3)c2O[C@@H]1CN(C)Cc1ccc(C(F)(F)F)cc1`, “active”.
Under `COc1ccc(S(=O)(=O)Nc2ccc3c(c2)C(=O)N([C@@H](C)CO)C[C@H](C)[C@@H](CN(C)C(=O)Nc2cccc4ccccc24)OCCCC[C@H](C)O3)cc1` stands “inactive”; under `CC1(C)CCC2(C(=O)O)CCC3(C)C(=CCC4C5(C)CCC(O)C(C)(CO)C5CCC43C)C2C1` (stereo not given), “inactive”; under `CC(=O)n1cc([C@@H]2C=C(C(=O)N3CCCCCCC3)O[C@H](OCc3ccc(CO)cc3)C2)c2ccccc21`, “inactive”.
Under `C[C@H](CO)N1C[C@H](C)[C@@H](CN(C)S(=O)(=O)c2ccc(F)cc2)Oc2ccc(NS(=O)(=O)c3cn(C)cn3)cc2C1=O` stands “inactive”; under `CO[C@H](CN(C)S(=O)(=O)c1ccc(F)cc1)[C@@H](C)CN([C@H](C)CO)S(=O)(=O)c1cccc(Cl)c1`, “inactive”.
On to `COc1ccc(CNC(=O)C[C@H]2C[C@H]3c4cc(NS(=O)(=O)c5ccc(F)cc5)ccc4O[C@H]3[C@H](CO)O2)cc1`, for which the cytotoxicity call was “inactive”.
To `COc1ccc(S(=O)(=O)N2C[C@@H](O)COC[C@H]3O[C@H](CC(=O)NCCCN(C)C)CC[C@@H]32)cc1` belongs “inactive”; to `CC(C)CC#Cc1ccc2c(c1)O[C@H](CN(C)C(=O)C1CCOCC1)[C@@H](C)CN([C@H](C)CO)S2(=O)=O`, “inactive”.
To `C[C@H](CO)N1C[C@H](C)[C@@H](CN(C)S(=O)(=O)c2ccccc2F)Oc2ncc(C#Cc3ccncc3)cc2C1=O` belongs “inactive”; to `Oc1cccc(O)c1O`, “inactive”.
Under `COc1ccc(S(=O)(=O)N(C)C[C@H]2Oc3c(NC(=O)C4CC4)cccc3C(=O)N([C@@H](C)CO)C[C@H]2C)cc1` stands “inactive”; under `CC(C)NC(=O)N(C)C[C@H]1OCCCC[C@H](C)Oc2ccc(NC(=O)Nc3cccc4ccccc34)cc2C(=O)N([C@H](C)CO)C[C@@H]1C`, “inactive”.
In the case of `COC(=O)[C@@H](N)Cc1ccc(-n2cc(CCC(=O)NO)nn2)cc1`, the cytotoxicity call was “active”.
Under `NCCNc1cccc2ccccc12` stands “inactive”; under `C[C@H]1CCCCO[C@H](CN(C)C(=O)CCC(F)(F)F)[C@@H](C)CN([C@@H](C)CO)C(=O)c2cc(NS(=O)(=O)c3ccc(F)cc3)ccc2O1`, “inactive”; under `C[C@H](CO)N1C[C@H](C)[C@H](CN(C)Cc2ccc(-c3ccccc3)cc2)Oc2ccc(NC(=O)NC3CCCCC3)cc2C1=O`, “inactive”.
Under `NCC(O)c1ccc(O)c(O)c1.O=C(O)C(O)C(O)C(=O)O` (stereo not given) stands “active”; under `C[C@@H]1CN([C@H](C)CO)C(=O)c2cc(NC(=O)Nc3ccc(F)cc3)ccc2O[C@H]1CN(C)C(=O)Nc1ccc(C(F)(F)F)cc1`, “inactive”.
Under `CN1CCN(C(=O)C[C@H]2CC[C@H](NC(=O)Cc3ccccn3)[C@@H](CO)O2)CC1` stands “inactive”; under `COCC(=O)N1C[C@H](C)[C@H](OC)CN(C)C(=O)c2ccc(NC(=O)c3ccc(OC)cc3)cc2OC[C@H]1C`, “inactive”; under `COc1ccc2c3c(n(c2c1)C)[C@H](CO)N(C[C@]13CCN(CC1)C(=O)c1ccccc1F)C(=O)Nc1ccc(cc1)F`, “inactive”.
Regarding `COCC(=O)N(C)C[C@H]1Oc2cc(-c3ccc(C#N)cc3)ccc2S(=O)(=O)N([C@@H](C)CO)C[C@H]1C`, the cytotoxicity call is “inactive”.
To `C[C@H](CO)N1C[C@H](C)[C@@H](CN(C)Cc2ccc(Oc3ccccc3)cc2)Oc2ccc(NS(=O)(=O)c3cccs3)cc2CC1=O` belongs “inactive”; to `Cc1noc(C)c1NC(=O)Nc1cccc2c1O[C@@H](CN(C)Cc1ccc(C(=O)Nc3ccccc3N)cc1)[C@@H](C)CN([C@H](C)CO)C2=O`, “inactive”.
To `C[C@@H]1CN([C@@H](C)CO)C(=O)c2cc(NC(=O)CCCN(C)C)ccc2O[C@@H](C)CCCCO[C@H]1CN(C)Cc1ccc(C(F)(F)F)cc1` belongs “inactive”.
To `C[C@H]1CCCCO[C@@H](CN(C)C(=O)Nc2ccc(C(F)(F)F)cc2)[C@@H](C)CN([C@@H](C)CO)C(=O)c2cc(NC(=O)Nc3ccc(F)cc3)ccc2O1` belongs “inactive”.
For the molecule `O=C(NO)c1ccc(C(=O)N/N=C/[C@H](O)[C@@H](O)[C@H](O)[C@H](O)CO)cc1`, the cytotoxicity call is “inactive”.
Under `COc1ccc([Si](C)(C)[C@H]2[C@H](CC(=O)N3Cc4ccccc4C[C@H]3CO)O[C@@]3(C(=O)N(Cc4ccc(N5CCOC5=O)cc4)c4ccccc43)[C@@H]2C)cc1` stands “active”.
Take `C[C@@H]1CN([C@@H](C)CO)C(=O)c2cc(NC(=O)NC3CCCCC3)ccc2O[C@@H](C)CCCCO[C@H]1CN(C)C(=O)C1CCCCC1`: the cytotoxicity call was “active”.
To `O=C(C1=C[C@@H](c2csc3ccccc23)C[C@@H](OCc2ccc(CO)cc2)O1)N1CCN(Cc2ccc3c(c2)OCO3)CC1` belongs “active”.
Under `C[C@H]1CN([C@@H](C)CO)C(=O)c2cccc(NC(=O)Nc3ccc4c(c3)OCO4)c2O[C@H]1CN(C)Cc1ccc(Oc2ccccc2)cc1` stands “active”; under `C[C@@H]1CN([C@H](C)CO)C(=O)c2cc(NS(=O)(=O)c3ccc(Cl)cc3)ccc2O[C@@H](C)CCCCO[C@@H]1CN(C)Cc1ccncc1`, “inactive”; under `C[C@H](CO)N1C[C@H](C)[C@H](CN(C)Cc2ccc(C(F)(F)F)cc2)Oc2ccc(NC(=O)C3CCCCC3)cc2CC1=O`, “inactive”.
Under `O=C1C[C@@](C(=O)NCc2ccccc2)(c2ccc([N+](=O)[O-])cc2)[C@@H](c2ccc(CO)cc2)N1CC12CC3CC(CC(C3)C1)C2` stands “inactive”; under `CN(Cc1cnc2nc(N)nc(N)c2n1)c1ccc(C(=O)NC(CCC(=O)O)C(=O)O)cc1.O` (stereo not given), “active”.
